Screens from PubChem BioAssay.
Rab9 prom act – Rab9 promoter activation. Huh7 Rab9 promoter-luciferase reporter, luminescence, 24 h. Potency, µM (series often up to 9.22 µM), inactives show top-dose activation, negative = inhibition, usual class: activators. hit rate 2.8% among 320,000; further: % of control where 0% means no effect; nearly all actives have a fitted effect of over 60% in size
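Quantitative HTS format; Huh7 Rab9-luciferase reporter cells (1500/well) receive compound 2 h post-plating, incubate 24 h at 37 °C, then get luciferase reagent for 10 min before luminescence reading.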
NPC1 promoter act – activates the NPC1 promoter. Huh7 NPC1 promoter luciferase reporter, 24 h. Potency, µM (titrated, usually from 9.22 µM), for the others: at the top dose activation, actives largely listed as activators. hit rate 2.4% among 320,000. AID 485313; further: % of control where 0% means no effect; nearly all actives have a fitted effect of over 60% in size
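Luciferase expression driven by the NPC1 promoter was measured in stably transfected Huh7 cells after a 24 h compound incubation, using a luciferase reagent and a luminescence read.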
ELG1 genotox – inducers of genotoxicity in HEK293T ELG1-luciferase cells; HEK293T ELG1-luciferase reporter, luminescence, 16 h; Potency, µM (top dose mostly 46 µM), for the others: at the highest dose activity change, positive = activation, usual class: activators; hit rate 1.3% among 330,000; AID 504466; further: % of control where 0% means no effect; nearly all actives have a fitted effect of over 60% in size
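Genotoxic stress is detected as increased luminescence from luciferase-tagged ELG1 in HEK293T cells, measured with ONE-Glo after a 16 hr treatment at 37 °C.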
SMN2 splice up – enhancers of SMN2 splice variant expression. HEK293 SMN2-luciferase splicing reporter, luminescence, 30-36 h. Potency, µM (top dose mostly 46.1 µM), without a hit: at the highest dose activity change, positive = activation, most hits filed as activators. hit rate 2.8% among 210,000. AID 1458; further: % of control where 0% means no effect; nearly all actives have a fitted effect of over 55% in size
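qHTS luciferase splicing reporter: luminescence rises when SMN2 exon 7 is included in transfected HEK293 cells. Compound exposure lasted 30-36 h at 37C, with 4.5 mM final sodium butyrate as control, followed by a ONE-Glo read.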
ELG1 DNA repair – inhibitors of ELG1-dependent DNA repair in HEK293T cells. HEK293T ELG1-luciferase reporter, luminescence, 16 h; DNA damage induced by 5-fluorouridine. Potency, µM (series often up to 46.1 µM), inactives show top-dose activity change, negative = inhibition, actives largely listed as inhibitors. hit rate 2.3% among 330,000. AID 504467; further: on the % scale 0 is the no-effect control and ±100 the full control effect; nearly all actives have a fitted effect of over 55% in size
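Step one: seed 2,000 cells per well. Step two: pin-transfer compound or DMSO alongside 5-fluorouridine. Step three: incubate 16 hr, 37 °C, 5% CO2. Step four: add ONE-Glo, wait 30 min, read luminescence.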
FLuc modulator – firefly luciferase modulation, counter-screen for miR-21 project; purified FLuc, Km substrates, luminescence inhibition; Potency, µM (series often up to 57.5 µM), for inactives: at the top dose activity change, negative = inhibition, actives largely listed as inhibitors; hit rate 6.9% among 360,000;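 further: plate controls were vehicle for no effect and reference inhibitor for full effect; nearly all actives have a fitted effect of over 55% in size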
Target sequence (P08659 whole entry, looked up): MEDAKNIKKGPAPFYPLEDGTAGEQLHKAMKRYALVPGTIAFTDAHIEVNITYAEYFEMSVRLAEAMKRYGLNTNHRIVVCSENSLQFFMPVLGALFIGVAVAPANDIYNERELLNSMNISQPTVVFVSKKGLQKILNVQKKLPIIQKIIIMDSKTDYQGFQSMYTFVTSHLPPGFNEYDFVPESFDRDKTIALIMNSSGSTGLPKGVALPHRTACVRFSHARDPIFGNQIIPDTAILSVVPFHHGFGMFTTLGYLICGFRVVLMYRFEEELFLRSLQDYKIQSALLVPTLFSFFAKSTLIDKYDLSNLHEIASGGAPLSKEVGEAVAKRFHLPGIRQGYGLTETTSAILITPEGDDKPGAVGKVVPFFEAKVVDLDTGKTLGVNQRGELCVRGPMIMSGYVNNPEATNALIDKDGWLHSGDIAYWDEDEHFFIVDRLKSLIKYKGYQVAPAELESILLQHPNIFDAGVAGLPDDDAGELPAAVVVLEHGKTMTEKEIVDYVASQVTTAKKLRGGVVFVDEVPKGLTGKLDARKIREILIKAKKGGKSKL
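Purified P. pyralis luciferase (10nM final) with 10uM D-luciferin and 10uM ATP (Km levels) in 50mM Tris acetate pH 7.5, 10mM Mg acetate, 0.01% Tween-20, 0.05% BSA; qHTS 6-point titration, ~60 µM downward; luminescence read.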
Numbers without * were called inactive; u = inconclusive; x = no result given; [ ] = remark or other dose. Hits are enriched below; roughly 9.2% of the tested compounds scored in any of these assays. The call rests on the fitted dose curve; in most records, active means well fitted curve in the direction sought with a large enough effect; inconclusive means small, poorly fitted or top-dose-only effect, or another doubt; inactive means no such curve, though single readings can be large; an effect the other way counts as inactive or inconclusive. Potency means the concentration at half of the fitted maximal effect.

SMILES	Rab9 prom act	NPC1 promoter act	ELG1 genotox	SMN2 splice up	ELG1 DNA repair	FLuc modulator
CN(CC(=O)Nc1cccc(F)c1)C(=O)c1cc(-c2ccco2)nc2ccccc12	-5%	-5%	-24%	x	u	u
CCCn1c(=O)c2c(nc3n2CCS3)n(C)c1=O	1%	-5%	1%	-15%	-3%	-3%
CS(=O)(=O)N(Cc1ccc(Cl)cc1)c1ccc(C(=O)NCCSc2ccccn2)cc1	4%	1%	-5%	-3%[1.84 µM]	u	2%
Cc1cccc(Nc2nnc(SCC(=O)c3c(N)n(C4CC4)c(=O)[nH]c3=O)s2)c1	-5%	1%	1%	x	-15%	u
Cc1ccc(-c2nnc3ccc(SCC(=O)N4CCCc5ccccc54)nn23)cc1	-8%	-3%	-7%	3%	18µM*	1%
COc1ccc(NC(=O)c2c(NC(=O)COc3ccccc3)sc3c2CCCCC3)cc1	x	x	x	-2%	x	-4%
CCOC(=O)c1cc(S(=O)(=O)NCc2ccccc2)[nH]n1	x	x	x	x	x	-13%
Cc1ccc(C(=O)C(NC(=O)c2ccco2)N2CCOCC2)cc1 (stereo not drawn)	u	u	18µM*	13µM*	u	-11%
c1ccc(CSc2nc3ncncc3[nH]2)cc1	20%	8%	4%	x	11%	17µM*
CC[C@]12CCCN3CCc4c(n(c5ccccc45)[C@@](O)(C(=O)OC)C1)[C@@H]32	18%	5%	16µM*	x	u	-19%
COc1ccccc1CN1CCC2(CC1)CCN(C(=O)c1c(C)noc1C)CC2	x	x	x	4%	x	x
CC1CCc2c(sc(NC(=O)c3ccc(Cn4cc([N+](=O)[O-])cn4)o3)c2C#N)C1 (stereo not drawn)	7%	9%	1%	3%	13%	13µM*
Cc1ccc(NC(=O)CCc2nc(-c3ccccc3F)no2)c(C)c1	x	x	x	0%	x	-2%
CC(C)=CC(=O)N1CCCC(N2CCN(c3ccc(F)cc3)CC2)C1 (stereo not drawn)	3%	1%	-1%	x	-8%	3%
Cc1ccc(C(=O)COC(=O)c2ccc(O)cc2)cc1	3.2µM*	u	u	x	u	11µM*
CC1CCCC(NC(=O)COC(=O)c2cc(=O)[nH]c3ccccc23)C1C (stereo not drawn)	x	x	5%	x	-3%	x
CCOC(=O)C1CCCN(C(=O)c2ccc(Cl)c(S(=O)(=O)N3CCCCCC3)c2)C1 (stereo not drawn)	-12%	-12%	-14%	x	10µM*	-6%
Cc1cc(/C=C2\SC(=S)NC2=O)cc(C)c1O	-2%	2%	16%	x	u	8.5µM*
Cc1ccc(/C=N/N2CCN(c3ccccn3)CC2)cc1	u	30%	u	18%	u	9.5µM*
CN(c1ccccc1)S(=O)(=O)c1cccc(NC(=O)c2cc3ccccc3oc2=O)c1	29%	u	u	x	u	u
CCOc1cccc(/C=C2\NC(=S)N(c3ccccc3)C2=O)c1O	u	1%	12%	x	u	5.4µM*
O=C(O)c1ccc(CP(=O)(c2ccccc2)c2ccccc2)cc1	-1%	-3%	2%	x	-13%	-1%
O=C(O)c1ccc(N/N=C/C(Br)=C/c2ccccc2)cc1	0.32µM*	0.35µM*	u	x	u	0.48µM*
COC1=C(Nc2ccc(O)cc2)C(=O)c2ccccc2C1=O	3%	13%	1%	-18%	-15%	u
O=C(N/N=C/c1c[nH]c2ccccc12)c1cc(Cl)ccc1O	14%	21%	7%	x	u	17µM*
SMILES	Rab9 prom act	NPC1 promoter act	ELG1 genotox	SMN2 splice up	ELG1 DNA repair	FLuc modulator
COc1ccccc1NC(=O)N1CCC(CN2CCc3ccccc3C2)CC1	x	x	x	x	x	-1%
CC1(C)Cc2c(sc(NC(=O)Nc3ccccc3)c2C(N)=O)CO1	1.3µM*	4.5µM*	u	x	u	12µM*
COc1cccc(-c2ncc3ccccc3c2COC(=O)CCC(=O)O)c1	-3%	1%	0%	x	6%	-1%
COc1ccc2nc3oc(C(=O)N4CC(C)CC(C)C4)cc3cc2c1 (stereo not drawn)	12%	-1%	3%	x	u	21µM*
N#Cc1ccccc1Sc1ccccc1C(=O)OCC(=O)NC12CC3CC(CC(C3)C1)C2	-3%	-1%	-2%	-24%	21µM*	-15%
Cc1cc(-c2ccccc2)c2c(n1)sc1c(O)cc(=O)[nH]c12	6%	-1%	0%	x	6%	-1%
Cc1cc(Cl)c(S(=O)(=O)N2CCN(c3ccc(F)cc3)CC2)cc1OCC(N)=O	-31%	-16%	-7%	-30%	u	-3%
O=C(NC(=S)Nc1ccc(Cl)cn1)c1cccs1	5.6µM*	u	u	13µM*	u	3µM*
CCCNC(=O)C1CC(=O)N(c2ccc(OCc3ccc(F)cc3)cc2)C1 (stereo not drawn)	0.89µM*	0.63µM*	6.5µM*	x	u	4.8µM*
Cc1cc(C)c(NC(=O)c2ccoc2C)c(C)c1	-6%	0%	-2%	-1%	-3%	-2%
CCOC(=O)N1CCN(C(=O)CCSc2ccc(C)cc2)CC1	10%	8%	6%	12%	u	-3%
COc1ccc(C)cc1NC(=O)CN1C(=O)C(=O)N(C2CCCC2)C1=O	0%	1%	0%	x	u	-35%
O=C(CSc1ccc(-c2ccc(F)cc2)nn1)N1CCOCC1	14%	12%	u	-24%	26%	-1%
CC(C)[C@@H](CC(=O)N[C@@H]1CCCC[C@H]1C(=O)N[C@H](CC(=O)N[C@@H](CCC(=O)O)CC(=O)O)Cc1ccccc1)NC(=O)C[C@H](Cc1c[nH]c2ccccc12)NC(=O)[C@@H]1CCCC[C@H]1N	x	x	x	-3%	x	x
O=C(CCc1ccc(S(=O)(=O)NCCc2ccccc2)cc1)N1CCN(Cc2ccc3c(c2)OCO3)CC1	-9%	-1%	-19%	-22%	23µM*	2%
Brc1ccc(-c2noc(C3CCCCC3)n2)cc1	2.8µM*	u	u	x	u	6.7µM*
COCC1CCCCN1C(=O)c1ccc(OC2CCN(CCc3ccccc3)CC2)cc1 (stereo not drawn)	-3%	2%	0%	x	u	1%
COc1cccc(-c2nn(C)c3sc(C(=O)NCCc4cccc(C)c4)cc23)c1	x	x	x	-11%	x	-15%
COc1ccc2nc3oc(C(=O)N4CCCCC4)cc3cc2c1	2.8µM*	3.2µM*	15µM*	14µM*	u	6.7µM*
O=C(N/N=C/c1ccc2nccnc2c1)c1ccccc1O	u	u	3%	x	u	0.27µM*
COc1ccc(Nc2nc(N)nc(CSC(=S)N3CCN(c4ccccc4)CC3)n2)cc1	0%	-1%	-7%	-33%	12µM*	-8%
